According to PubChem BioAssay (NCI):
The panel holds about 79,000 compounds, 15% with a hit somewhere; the sample as a whole holds those more often. Active and inactive are the calls of the source. Cut-off read from the data, not from the text of the source: active = growth inhibition above about 70%; inactive = the rest.

Legend:
[1] = NCI Yeast Anticancer Drug Screen. Data for the rad52 strain (AID 147);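 note: 0% = growth of vehicle-treated control cultures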; conditions: S. cerevisiae rad52 mutant growth inhibition, active compounds read high
Outline: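 Compounds are applied to a genetically defined yeast strain lacking normal DNA damage repair, and inhibition of growth is expressed relative to cultures given vehicle only.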

[2] = NCI Yeast Anticancer Drug Screen. Data for the wt1 strain (AID 149);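 note: 0% = growth of vehicle-treated wt1 cultures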; conditions: S. cerevisiae wt1 strain (SPY 50644) growth inhibition, active compounds read high
Outline: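 Using yeast strain wt1, compound-induced growth inhibition was determined against vehicle-treated cultures.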

[3] = NCI Yeast Anticancer Drug Screen. Data for the rad50EPP+ strain (AID 151);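 note: 0% = growth of vehicle-treated control cultures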; conditions: S. cerevisiae rad50 mutant strain, active compounds read high
Outline: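 Compounds were applied to the rad50EPP+ yeast strain, which bears a defined DNA repair alteration, and growth inhibition was determined relative to vehicle-treated cultures.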

[4] = NCI Yeast Anticancer Drug Screen. Data for the mgt1 strain (AID 153); conditions: S. cerevisiae mgt1 mutant growth inhibition, active compounds read high
Outline: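 Strain: mgt1 yeast, one of a set carrying defined DNA damage repair or cell cycle control alterations. Compound-treated growth compared with vehicle.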

[5] = NCI Yeast Anticancer Drug Screen. Data for the rad50 strain (AID 155);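 note: 0% = growth of vehicle-only cultures of the same strain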; conditions: S. cerevisiae rad50 strain growth inhibition, active compounds read high
Outline: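 Relative growth inhibition (compound vs vehicle) was measured in yeast with a defined repair-gene alteration.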

[6] = NCI Yeast Anticancer Drug Screen. Data for the mec2-1 strain (AID 157); conditions: S. cerevisiae mec2-1 strain, active compounds read high
Outline: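 Strain: mec2-1 (DNA repair/cell cycle alteration). Compound exposure, then growth measured; inhibition expressed relative to vehicle.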

[7] = NCI Yeast Anticancer Drug Screen. Data for the rad14 strain (AID 159);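 note: 0% = growth of vehicle-treated control cultures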; conditions: S. cerevisiae rad14 strain growth inhibition, active compounds read high
Outline: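 Screen for anticancer potential: a yeast strain altered in DNA damage repair is grown with compound, and reduced growth is quantified against vehicle controls.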

[8] = NCI Yeast Anticancer Drug Screen. Data for the sgs1 mgt1 strain (AID 161);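 note: 0% = growth of cultures given vehicle only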; conditions: S. cerevisiae sgs1 mgt1 strain, active compounds read high
Outline: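 Inhibition of yeast growth, normalised to vehicle-treated controls, is reported for a strain bearing genetic alterations in DNA damage repair.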

[9] = NCI Yeast Anticancer Drug Screen. Data for the CLN2oe strain (AID 163);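 note: 0% = growth of vehicle-only control cultures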; conditions: S. cerevisiae CLN2oe strain, active compounds read high
Outline: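 Growth of a genetically modified yeast strain is measured after compound exposure and compared with cultures given vehicle alone.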

[10] = NCI Yeast Anticancer Drug Screen. Data for the cln2 rad14 strain (AID 165);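 note: 0% = growth equal to vehicle treated cultures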; conditions: S. cerevisiae cln2 rad14 strain, active compounds read high
Outline: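 Compounds are applied to the cln2 rad14 yeast strain, and growth is then compared with that of vehicle-treated cultures to give inhibition.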

[11] = NCI Yeast Anticancer Drug Screen. Data for the bub3 strain (AID 167); conditions: S. cerevisiae bub3 mutant strain, active compounds read high
Outline: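 Screening used yeast with an engineered genetic alteration affecting cell cycle control. Compound-exposed cultures were compared with vehicle cultures, and reduced growth was taken as inhibition.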

[12] = NCI Yeast Anticancer Drug Screen. Data for the wt2 strain (AID 169);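 note: 0% = growth of vehicle-treated yeast cultures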; conditions: S. cerevisiae wt2 strain growth inhibition, active compounds read high
Outline: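 This strain belongs to a panel of yeast strains with defined genetic alterations in DNA damage repair or cell cycle control. Compounds are applied, and growth inhibition is measured against vehicle-treated cultures.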

[13] = NCI Yeast Anticancer Drug Screen. Data for the mlh1 strain (AID 171);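 note: 0% = growth of vehicle-treated control cultures of the same strain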; conditions: S. cerevisiae mlh1 strain growth inhibition, active compounds read high
Outline: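 Growth of the mutant yeast strain after compound exposure, expressed as inhibition relative to vehicle-only controls.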

[14] = NCI Yeast Anticancer Drug Screen. Data for the sgs1 strain (AID 173);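 note: 0% = growth of vehicle-only control cultures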; conditions: S. cerevisiae sgs1 mutant, active compounds read high
Outline: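 Growth of a yeast strain bearing a defined genetic alteration is measured after compound treatment. Inhibition is expressed relative to vehicle-only controls.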

[15] = NCI Yeast Anticancer Drug Screen. Data for the mlh1 rad18 strain (AID 175); conditions: S. cerevisiae mlh1 rad18 strain growth inhibition, active compounds read high
Outline: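 Read-out is yeast growth inhibition, calculated against vehicle-only controls. The compound was applied to a strain engineered with DNA damage repair alterations.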

[16] = NCI Yeast Anticancer Drug Screen. Data for the rad18 strain (AID 177); conditions: S. cerevisiae rad18 mutant growth inhibition, active compounds read high
Outline: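 Growth of the mutant yeast strain after compound exposure, normalised to vehicle-only cultures.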

[17] = at 5.0 µM (retest, dose inferred, filed as 0.5)
[18] = at 50.0 µM (retest, dose inferred, filed as 5.0)

Measured: growth inhibition

CCO/C=C1\SC(=S)N(c2ccc(OCC)cc2)C1=O
active: [1]; at 100.0 µM 70% | [3]; at 100.0 µM 76% | [5]; [18] 79% | [5]; at 100.0 µM 72% | [6]; [18] 86% | [11]; [18] 73% | [11]; at 50.0 µM 72.2% | [15]; [18] 76%
inactive: [1]; at 1.2 µM 3% | [1]; at 3.7 µM -1% | [1]; at 11.0 µM 0% | [1]; at 33.0 µM 25% | [2]; at 1.2 µM -36% | [2]; at 3.7 µM -51% | [2]; at 11.0 µM -50% | [2]; at 33.0 µM -34% | [2]; at 100.0 µM -33% | [3]; at 1.2 µM -38% | [3]; at 3.7 µM -21% | [3]; at 11.0 µM -6% | [3]; at 33.0 µM 42% | [4]; at 1.2 µM -13% | [4]; at 3.7 µM -6% | [4]; at 11.0 µM -20% | [4]; at 33.0 µM 0% | [4]; at 100.0 µM 45% | [5]; at 1.2 µM -17% | [5]; at 3.7 µM -7% | [5]; [17] 41% | [5]; at 11.0 µM -3% | [5]; at 33.0 µM 36% | [5]; at 50.0 µM 29.7% | [6]; at 1.2 µM -43% | [6]; at 3.7 µM -35% | [6]; [17] 47% | [6]; at 11.0 µM -27% | [6]; at 33.0 µM -41% | [6]; at 50.0 µM 28.2% | [6]; at 100.0 µM 26% | [7]; at 1.2 µM -42% | [7]; at 3.7 µM -41% | [7]; at 11.0 µM -40% | [7]; at 33.0 µM -2% | [7]; at 100.0 µM 8% | [8]; [17] -7% | [8]; [18] 44% | [8]; at 50.0 µM 33.5% | [9]; at 1.2 µM -8% | [9]; at 3.7 µM -1% | [9]; at 11.0 µM 4% | [9]; at 33.0 µM 21% | [9]; at 100.0 µM 57% | [10]; [17] 26% | [10]; [18] 60% | [10]; at 50.0 µM 21.1% | [11]; at 1.2 µM -7% | [11]; at 3.7 µM -4% | [11]; [17] 9% | [11]; at 11.0 µM -9% | [11]; at 33.0 µM 32% | [11]; at 100.0 µM 58% | [12]; at 1.2 µM -28% | [12]; at 3.7 µM -38% | [12]; at 11.0 µM -59% | [12]; at 33.0 µM -38% | [12]; at 100.0 µM 27% | [13]; at 1.2 µM -8% | [13]; at 3.7 µM -12% | [13]; at 11.0 µM -18% | [13]; at 33.0 µM -14% | [13]; at 100.0 µM -10% | [14]; at 1.2 µM -35% | [14]; at 3.7 µM -39% | [14]; at 11.0 µM -34% | [14]; at 33.0 µM -33% | [14]; at 100.0 µM 32% | [15]; [17] 29% | [15]; at 50.0 µM 57.5% | [16]; at 1.2 µM -37% | [16]; at 3.7 µM -31% | [16]; at 11.0 µM -32% | [16]; at 33.0 µM -21% | [16]; at 100.0 µM 18%

CCN1CCC(O)(c2ccc(Oc3ccc(Cl)cc3)cc2)C(C(=O)c2ccc(Oc3ccc(Cl)cc3)cc2)C1 (stereo unspecified)
active: [5]; at 50.0 µM 83% | [6]; at 50.0 µM 93.2% | [8]; [17] 97% | [8]; [18] 98% | [8]; at 50.0 µM 89.2% | [10]; [18] 98% | [10]; at 50.0 µM 87.5% | [11]; [17] 87% | [11]; [18] 98% | [11]; at 50.0 µM 90.2% | [15]; [17] 82% | [15]; at 50.0 µM 90.5%
inactive: [1]; at 1.2 µM -10% | [1]; at 3.7 µM -14% | [1]; at 11.0 µM -16% | [1]; at 33.0 µM -6% | [1]; at 100.0 µM 12% | [2]; at 1.2 µM -51% | [2]; at 3.7 µM -27% | [2]; at 11.0 µM -44% | [2]; at 33.0 µM -46% | [2]; at 100.0 µM -8% | [3]; at 1.2 µM -7% | [3]; at 3.7 µM 0% | [3]; at 11.0 µM 4% | [3]; at 33.0 µM -2% | [3]; at 100.0 µM 7% | [4]; at 1.2 µM 30% | [4]; at 3.7 µM 64% | [4]; at 11.0 µM 42% | [4]; at 33.0 µM 47% | [4]; at 100.0 µM 59% | [5]; at 1.2 µM -20% | [5]; at 3.7 µM -7% | [5]; [17] 51% | [5]; at 11.0 µM -8% | [5]; at 33.0 µM -30% | [5]; [18] 7% | [5]; at 100.0 µM -6% | [6]; at 1.2 µM 0% | [6]; at 3.7 µM 28% | [6]; [17] 68% | [6]; at 11.0 µM 26% | [6]; at 33.0 µM 1% | [6]; [18] -2% | [6]; at 100.0 µM 8% | [7]; at 1.2 µM -4% | [7]; at 3.7 µM 16% | [7]; at 11.0 µM 11% | [7]; at 33.0 µM 21% | [7]; at 100.0 µM 45% | [9]; at 1.2 µM 28% | [9]; at 3.7 µM 44% | [9]; at 11.0 µM 35% | [9]; at 33.0 µM 33% | [9]; at 100.0 µM 16% | [10]; [17] 23% | [11]; at 1.2 µM 22% | [11]; at 3.7 µM 39% | [11]; at 11.0 µM 50% | [11]; at 33.0 µM 39% | [11]; at 100.0 µM 51% | [12]; at 1.2 µM -21% | [12]; at 3.7 µM 35% | [12]; at 11.0 µM 5% | [12]; at 33.0 µM -13% | [12]; at 100.0 µM 23% | [13]; at 1.2 µM -1% | [13]; at 3.7 µM -4% | [13]; at 11.0 µM -8% | [13]; at 33.0 µM -4% | [13]; at 100.0 µM 0% | [14]; at 1.2 µM -27% | [14]; at 3.7 µM 63% | [14]; at 11.0 µM 20% | [14]; at 33.0 µM 11% | [14]; at 100.0 µM 33% | [15]; [18] 18% | [16]; at 1.2 µM -6% | [16]; at 3.7 µM 20% | [16]; at 11.0 µM -1% | [16]; at 33.0 µM -4% | [16]; at 100.0 µM 7%

CC(=O)/C(=C\c1ccc(Cl)c(Cl)c1)C(=O)C(C)CN(C)C (stereo unspecified)
active: [1]; at 100.0 µM 91% | [2]; at 100.0 µM 90% | [3]; at 100.0 µM 90% | [4]; at 100.0 µM 93% | [5]; at 100.0 µM 91%
inactive: [1]; at 1.2 µM 19% | [1]; at 3.7 µM 21% | [1]; at 11.0 µM 33% | [1]; at 33.0 µM 52% | [2]; at 1.2 µM -12% | [2]; at 3.7 µM -13% | [2]; at 11.0 µM -12% | [2]; at 33.0 µM 10% | [3]; at 1.2 µM 7% | [3]; at 3.7 µM 7% | [3]; at 11.0 µM 3% | [3]; at 33.0 µM 37% | [4]; at 1.2 µM 6% | [4]; at 3.7 µM -2% | [4]; at 11.0 µM 10% | [4]; at 33.0 µM 46% | [5]; at 1.2 µM 26% | [5]; at 3.7 µM 22% | [5]; [17] 14% | [5]; at 11.0 µM 18% | [5]; at 33.0 µM 62% | [5]; [18] 36% | [5]; at 50.0 µM 64.4% | [6]; at 1.2 µM 19% | [6]; at 3.7 µM 29%
